Measurements as given in PubChem BioAssay AID1458 (National Center for Advancing Translational Sciences (NCATS), 2008).
The whole screen tested about 210,000 compounds, of which about 5,900 (2.8%) were called active. About 5% were inconclusive and are not listed. The call rests on the fitted dose curve; in most records, active means well fitted activation curve with a large enough effect; inconclusive means small, poorly fitted or top-dose-only effect; inactive means no such curve, though single readings can be large or run the other way. The list comes from a sample in which actives are over-represented; it also holds similar structures and randomly drawn compounds. Entries that show only a call come without a potency.

Assay: qHTS Assay for Enhancers of SMN2 Splice Variant Expression; further: nearly all actives have a fitted effect of over 55% in size
Conditions: HEK293 SMN2-luciferase splicing reporter, luminescence, 30-36 h; series mostly up to 46.1 µM
Procedure, shortened: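 HEK293 cells carry an SMN2 […]–luciferase reporter in which exon 7 inclusion puts luciferase in frame. Cells were plated 10-12 h before compound addition, then incubated 30-36 h at 37C. ONE-Glo luminescence was read; sodium butyrate at 4.5 mM final served as control.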
Potency means the concentration at half of the fitted maximal effect.

| SMILES | Potency |
| --- | --- |
| COc1ccc(C(=O)CSc2nnc(COc3ccccc3)n2Cc2ccco2)cc1 | inactive |
| c1ccc(-c2ccccc2OCCN2CCCCC2)cc1 | inactive |
| CC1=C(C(=O)OCC2CCCCC2)C(c2c(F)cccc2Cl)CC(=O)N1 (stereo not drawn) | inactive |
| c1ccc(-n2ncc3c(N4CCCC4)ncnc32)cc1 | inactive |
| COc1cccc2sc(N(CCCN(C)C)C(=O)C(c3ccccc3)c3ccccc3)nc12 | inactive |
| O=C(CSc1oc(-c2ccco2)nc1S(=O)(=O)c1ccc(Cl)cc1)c1ccccc1 | inactive |
| Cc1ccc(C)c(N2CCN(C(=O)CCc3c(C)nc4c(c3C)c(=O)n(C)c(=O)n4C)CC2)c1 | inactive |
| CCS(=O)(=O)c1ccc2oc(SCC(=O)N3c4ccccc4CC3C)nc2c1 (stereo not drawn) | inactive |
| COc1ccc(NC(=O)CNC(=O)Cn2ccc3ccccc3c2=O)c(OC)c1 | inactive |
| O=C(NC1CCCC1)c1ccc(Br)s1 | inactive |
| COCc1nnc(NC(=O)c2ccc3c(c2)OCO3)s1 | 14.1 µM (active) |
| COc1ccc(C2CC(c3cccs3)=Nc3ccccc3S2)cc1OC (stereo not drawn) | inactive |
| O=C(Nc1cc(C(F)(F)F)ccc1Cl)c1ccc2c(c1)CCN2S(=O)(=O)c1ccccc1 | inactive |
| CN1C(=O)/C(=C/C=C2\SCCN2C)OC1=S | 12.6 µM (active) |
| O=C(CSc1ncc(S(=O)(=O)c2ccc(Br)cc2)c(=O)[nH]1)Nc1ccc2c(c1)OCCO2 | inactive |
| COc1ccc(NC(=O)CSc2nc(C)cs2)cc1 | inactive |
| CCOC(=O)C1CCCN(CC(=O)Nc2cc(C)c3c(=O)oc4ccccc4c3n2)C1 (stereo not drawn) | inactive |
| O=C(CSCc1ccc(Cl)cc1)N1CCN(Cc2ccc3c(c2)OCO3)CC1 | inactive |
| CC(C)c1ccc(NC(=O)CN(C)S(=O)(=O)c2ccc3c(c2)c(=O)n(C)c(=O)n3C)cc1 | inactive |
| O=C1C(C=NCC2CCCO2)=C(O)c2ccccc21 (stereo not drawn) | 11.2 µM (active) |
| COc1ccc(-c2nc3nc(C)cc(C)n3c2Nc2c(C)cccc2C)cc1 | inactive |
| Cc1cccc(N(CC(=O)Nc2ccc(-c3nc4ccc(C)cc4s3)cc2)S(C)(=O)=O)c1 | inactive |

| SMILES | Potency |
| --- | --- |
| O=C(CCCCn1c(=O)c2ccccc2n(CC(=O)Nc2cccc(C(F)(F)F)c2)c1=O)NCc1ccc2c(c1)OCO2 | inactive |
| COc1cc(CCC(=O)OCC(=O)Nc2cccc(S(N)(=O)=O)c2)cc(OC)c1OC | inactive |
| Cc1cc2nc(SCCN3CCOCC3)[nH]c2cc1C | 14.1 µM (active) |
| Cc1noc(C)c1/C=N/Nc1ccc2ccccc2n1 | 14.1 µM (active) |
| NS(=O)(=O)c1ccc(Nc2nc(-c3ccccc3)cs2)cc1 | inactive |
| Cc1cc(C)c(-c2n[nH]c3c2C(c2ccccc2F)N(CCO)C3=O)c(O)c1 (stereo not drawn) | inactive |
| Cc1ccc(S(=O)(=O)NCC(=O)N(CC(=O)NC2CCCCC2)Cc2ccco2)cc1 | 20 µM (active) |
| COC(=O)c1cc(NC(=O)c2sc3ccccc3c2Cl)cc(C(=O)OC)c1 | inactive |
| Cc1nn(C)cc1CNC(=O)Nc1ccc(Cl)cc1 | 15.8 µM (active) |
| COc1cccc(-c2cc(C(=O)N3CCN(c4ccccc4OC)CC3)no2)c1 | inactive |
| O=C(OCc1nnc(-c2ccccc2)o1)c1ccc2c(c1)C(=O)N(CCc1ccccc1)C2=O | inactive |
| N/C(=N\OC(=O)Cc1ccc([N+](=O)[O-])cc1)c1ccccn1 | inactive |
| COc1ccc(Cn2cc(C(=O)c3ccc(C)cc3)c(=O)c3cc(OC)c(OC)cc32)cc1 | inactive |
| CCOC(=O)CSc1nnc(-c2ccncc2)o1 | inactive |
| Cc1ccc(C)n1-c1nnc(N2CCC(C(=O)NCc3ccc(F)cc3)CC2)s1 | inactive |
| CCCC12CN3CC(CCC)(CN(C1)C3c1c[nH]c3ccc(OC)cc13)C2=O (stereo not drawn) | inactive |
| COc1ccc(CC(N)C(=O)NC2C(O)[C@H](n3cnc4c(N(C)C)ncnc43)O[C@@H]2CO)cc1 (stereo partly drawn) | inactive |
| COc1cccc(-c2nc(S(=O)(=O)c3ccc(C)cc3)c(NCc3ccccc3)o2)c1 | inactive |
| Cc1ccc(C(=O)Cn2cccn2)cc1 | inactive |
| Cc1ccc(Nc2ccccc2N)cc1 | inactive |
| O=C(NC1CCN(Cc2ccccc2)CC1)c1ccc(Cn2c(=O)c3ccccc3n(Cc3cccc(F)c3)c2=O)cc1 | inactive |
| Cc1cc(Nc2ccccc2)n(CCC#N)n1 | inactive |

| SMILES | Potency |
| --- | --- |
| O=C(Nc1ccc(OC(F)(F)F)cc1)c1cc2c(=O)n3ccccc3nc2s1 | inactive |
| O=C(NCCOc1ccccc1)c1ccccc1 | 12.6 µM (active) |
| CC(=O)N1CCc2cc(S(=O)(=O)NC(Cc3ccccc3)C(=O)NCc3ccc(C)cc3)ccc21 (stereo not drawn) | inactive |
| CC(C)C(=O)Nc1cccc(C(=O)Nc2ccc3c(c2)OCO3)c1 | 15.8 µM (active) |
| Cc1ccc(OCC(=O)Nc2ccc(S(=O)(=O)Nc3ccccn3)cc2)cc1 | inactive |
| O=C(OCc1ccc([N+](=O)[O-])cc1)c1ccccn1 | inactive |
| O=C(c1cc(-c2cccs2)on1)N1CCCCC1 | 14.1 µM (active) |
| CCOc1cccc(/C=C/c2ccc3ccccc3n2)c1OC(C)=O | 1.58 µM (active) |
| CCOc1nc(-c2ccc(OC)cc2)ccc1-c1noc(-c2cc(OC)c(OC)c(OC)c2)n1 | inactive |
| COc1ccccc1C(=O)NCCn1cc(SCc2ccccc2Cl)c2ccccc21 | inactive |
| CCOc1ccc(NC(=O)CC2C(=O)N(c3cccc(OC)c3)C(=O)N2C2CCCCC2)cc1 (stereo not drawn) | inactive |
| Cc1ccccc1CNC(=O)Cn1c(C)c2cnn(-c3ccccc3)c(=O)c2c1C | inactive |
| CCOc1ccccc1C(=O)NC1(C(F)(F)F)C(=O)Nc2c1c(=O)[nH]c(=O)n2-c1ccc(F)cc1 (stereo not drawn) | inactive |
| CCc1nn(CC(=O)N2CCN(c3ccc(Cl)cc3)CC2)c(=O)c2cc3occc3n12 | inactive |
| CCc1ccc(S(=O)(=O)c2nnn3c2nc(NCc2ccccc2OC)c2cc(Cl)ccc23)cc1 | inactive |
| CCOc1ccccc1NC(=O)CSc1ncc(S(=O)(=O)c2ccc(C(C)(C)C)cc2)c(=O)[nH]1 | inactive |
| Cc1ccc(N2CC(c3nnc(Cc4ccccc4Cl)o3)CC2=O)cc1 (stereo not drawn) | inactive |
| COc1ccc(NC(=O)C(=O)NCc2ccco2)cc1 | inactive |
| NC(=O)Cc1nc2scc(-c3ccc(Cl)cc3)c2c(=O)[nH]1 | inactive |
| COc1ccc(C2=Nc3cc(C)ccc3OC2)cc1 | 2.82 µM (active) |
| Cc1ccc(S(=O)(=O)Nc2nc(C)cc(N/N=C/c3ccc(O)cc3)n2)cc1 | inactive |
| S=C(NCCc1ccccc1)N1CCCCC1 | 11.2 µM (active) |

| SMILES | Potency |
| --- | --- |
| O=C(Cc1ccc(F)cc1)N/N=C/c1ccc2c(c1)OCO2 | 12.6 µM (active) |
| O=C(CSc1oc(-c2ccco2)nc1S(=O)(=O)c1ccccc1)c1ccc(Cl)cc1 | inactive |
| CCc1nn(CCCC(=O)NCc2ccccc2OC)c(=O)c2cc3occc3n12 | inactive |
| CCC(C)[C@@H](N)C(=O)O (stereo partly drawn) | inactive |
| Cc1nn(-c2ccc([N+](=O)[O-])cc2)c(N)c1-c1ccccc1 | 10 µM (active) |
| O=C(CSc1nnc(-c2ccncc2)o1)NCc1ccc(Cl)cc1 | inactive |
| COc1ccccc1CNC(=O)c1ccc(NC(=O)N2CC(C)Sc3ccccc32)cc1 (stereo not drawn) | inactive |
| O=C(NC1(C(F)(F)F)N=C(c2ccccc2)N(C2CCCCC2)C1=O)c1ccccc1F (stereo not drawn) | inactive |
| O=C(Cc1ccc(Cl)cc1)Nc1ccc2nn(-c3ccc(Cl)cc3)nc2c1 | inactive |
| O=C(Nc1ccc(OC(F)(F)F)cc1)C1CCCN(S(=O)(=O)c2ccc(Br)s2)C1 (stereo not drawn) | inactive |
| COc1ccc(CNc2nc(-c3ccccc3)nn2C(=O)c2ccccc2OC)cc1 | inactive |
| Cc1ccc(NC(=O)NC(=O)N(C2CCCCC2)S(=O)(=O)c2ccccc2)cc1 | 7.94 µM (active) |
| CCCCCCn1nnc2sc(-c3ccccc3)cc2c1=O | inactive |
| CCc1cccc(C)c1Nc1c(-c2ccc(N(C)C)cc2)nc2ncccn12 | inactive |
| CCCNC(=O)CCn1nc(-c2ccccc2)c2ccccc2c1=O | inactive |
| Cc1cccc(NC(=O)c2cc(N3C(=O)CCC3=O)ccc2Cl)n1 | inactive |
| CCOc1ccc(-n2c(C)nc3c(cnn3-c3ccc(C)cc3)c2=O)cc1 | inactive |
| COc1cc(NS(=O)(=O)c2cccs2)cc(OC)c1 | inactive |
| COc1ccccc1N=Cc1c(O)c2ccccc2oc1=O | inactive |
| COc1c(Cl)cc(C(=O)Nc2ccc(Cl)cn2)cc1Cl | inactive |
| O=C(CCCn1c(SCC(=O)c2ccc(F)cc2)nc2ccccc2c1=O)NCc1ccco1 | inactive |
| Cc1ccc(NC(=S)NCc2ccccc2Cl)c(C)c1 | inactive |

| SMILES | Potency |
| --- | --- |
| COc1cc(C)c(Cl)cc1S(=O)(=O)n1ccnc1 | inactive |
| Cc1c(NC(=O)Nc2ccc(F)c(Cl)c2)c(=O)n(-c2ccccc2)n1C | inactive |
| COc1ccccc1N1CCN(C(=O)c2cc(-c3ccc(Cl)c(Cl)c3)on2)CC1 | inactive |
| CCN(CC)CCNC(=O)c1cc2c(=O)oc3ccc(C)cc3c2s1 | inactive |
| CSc1ccc(/C=N/NC(=O)c2cccc(Cl)c2)cc1 | 10 µM (active) |
| O=C(CCn1c(=O)c2sccc2n(Cc2ccc(F)cc2)c1=O)NCc1ccc2c(c1)OCO2 | inactive |
| CCOc1ccc2nc(N3CCC(C(=O)Nc4cc(C)ccc4C)CC3)sc2c1 | inactive |
| COc1ccc(Cl)cc1NC(=O)Cn1c(=O)c2ccccc2n2nncc12 | inactive |
| CCOC(=O)CSc1nnc(NC(=O)c2cccc(S(=O)(=O)N3CCCCC3)c2)s1 | inactive |
| Nc1nc(NCCCN2CCOCC2)nc(Nc2ccccc2)c1[N+](=O)[O-] | inactive |
| CCCc1nc2c(c(=O)c3ccccc3n2C)c(=O)n1C1CCCCCC1 | inactive |
| CC1CCN(C(=O)Cn2c(=O)n(-c3ccc(Cl)cc3)c(=O)c3c4c(sc32)CCC4)CC1 | inactive |
| c1ccc(CSc2nnc(-c3ccco3)c(-c3ccco3)n2)cc1 | inactive |
| c1ccc2[nH]c(-c3nc4ccccc4[nH]3)nc2c1 | 7.94 µM (active) |
| CCC(=O)N1CCc2cc(S(=O)(=O)NC(Cc3ccccc3)C(=O)NCc3ccccc3)ccc21 (stereo not drawn) | inactive |
| O=C(NCCc1c[nH]c2ccccc12)C(=O)NCC1CCCO1 (stereo not drawn) | inactive |
| O=C(Nc1nc2ccccc2s1)c1ccc2c(c1)OCO2 | 0.355 µM (active) |
| COc1ccccc1N1CCN(C(=O)c2cn(-c3ccccc3)nc2-c2cccnc2)CC1 | 22.4 µM (active) |
| Nn1c(SCC(=O)Nc2nccs2)nncc1=O | inactive |
| O=C(NCCC1=CCCCC1)C1CCN(Cc2cnn(-c3ccccc3)c2-n2cccc2)CC1 | inactive |
